Assay [1] in a line: small molecules captured by biotinylated probe aFSTL3 – biochemical, small-molecule microarray, fluorescence 635/667, stem cell growth factor project, primary screen (AID 1064).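 Further: measures binding of the biotinylated anti-FSTL3 antibody to printed compounds.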 The note with it: higher = more signal.
Assay [2] in a line: binders from COS7 lysate, DM2A8 probe, primary screen, torsin A project, cell lysate, small-molecule microarray, fluorescence 635/667 (AID 1065). The note with it: higher = more signal, COS7 lysate expressing mutant human TOR1A.
A short description of assay [3]: small molecules captured by biotinylated probe aFGF2 – biochemical, small-molecule microarray, fluorescence 635/667, stem cell growth factor project, primary screen (AID 1067).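 Further: measures binding of biotinylated aFGF2 protein to printed compounds on slides; z-score merges feature fluorescence and signal-to-noise across triplicate slides.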 The settings on record: higher = more signal.
Assay [4] is described as follows: small molecules captured by biotinylated probe aFGF10 – biochemical, small-molecule microarray, fluorescence 635/667, stem cell growth factor project, primary screen (AID 1071).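 Further: score merges 667 nm spot intensity and signal to noise from triplicate slides.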 The settings on record: higher = more signal.
Assay [5] addresses Neurogenic locus notch homolog protein 2 (Homo sapiens) (UniProt Q04721). As to the kind of experiment: small molecules binding Notch2 protein – biochemical, small-molecule microarray, 635 nm fluorescence, stem cell growth factors, primary screen (AID 1073). The settings on record: higher = more signal.
The target of assay [6] is Pro-neuregulin-1, membrane-bound isoform (Homo sapiens) (UniProt Q02297). Put plainly: small molecules binding neuregulin-1 protein – biochemical, small-molecule microarray, fluorescence 635/667, psychiatric disease protein project, primary screen (AID 1075).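 Further: score combines 667 nm spot fluorescence with signal to noise.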 The settings on record: NRG1 binding, 635 nm fluorescence, higher = more signal.
Sequence of Pro-neuregulin-1, membrane-bound isoform (Homo sapiens) (Q02297 whole entry, looked up, the tested form may be a part, canonical isoform): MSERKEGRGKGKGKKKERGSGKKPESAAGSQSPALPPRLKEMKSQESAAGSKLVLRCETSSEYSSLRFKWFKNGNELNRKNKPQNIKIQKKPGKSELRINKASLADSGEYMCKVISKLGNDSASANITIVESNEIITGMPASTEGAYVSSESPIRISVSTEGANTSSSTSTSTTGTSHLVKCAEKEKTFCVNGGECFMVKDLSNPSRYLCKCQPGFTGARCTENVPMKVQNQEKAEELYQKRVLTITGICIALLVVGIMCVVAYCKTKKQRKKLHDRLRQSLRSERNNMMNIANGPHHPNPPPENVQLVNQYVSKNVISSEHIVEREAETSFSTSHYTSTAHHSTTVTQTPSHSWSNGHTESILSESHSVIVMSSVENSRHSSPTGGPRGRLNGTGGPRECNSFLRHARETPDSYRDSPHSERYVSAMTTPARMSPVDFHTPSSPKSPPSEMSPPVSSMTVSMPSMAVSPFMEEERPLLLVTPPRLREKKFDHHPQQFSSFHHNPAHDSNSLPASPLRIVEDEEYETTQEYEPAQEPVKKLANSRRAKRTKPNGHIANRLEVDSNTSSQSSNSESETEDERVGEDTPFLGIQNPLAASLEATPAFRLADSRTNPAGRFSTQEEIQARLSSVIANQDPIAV
Assay [7] concerns Neuregulin-1 EGF-like domain. Put plainly: small molecules binding NRG1 EGF domain – biochemical, small-molecule microarray, 635 nm fluorescence, primary screen (AID 1081).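 Further: binding of the protein to compounds printed on small-molecule microarray slides.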 The settings on record: higher = more signal.
A short description of assay [8]: FRG1 expression reporter modulators in myotubes – cell-based, C2C12 myotubes, firefly/Renilla luciferase, luminescence, FRG1 inhibition for FSHD, primary screen (AID 1084). The note with it: FRG1 promoter luciferase, higher = more signal, called active from +8 up or from −8 down.
Assay [9] can be described thus: small molecules captured by biotinylated probe aFST – biochemical, small-molecule microarray, fluorescence 635/667, stem cell growth factor project, primary screen (AID 1086).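 Further: score merges 667 nm fluorescence with signal-to-noise of each printed compound spot.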 The settings on record: higher = more signal.
Assay [10] in a line: binders of probe aHhip on microarray, primary screen, stem cell growth factor project, biochemical, small-molecule microarray, fluorescence 635/667 (AID 1087).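 Further: score merges spot fluorescence at 667nm with spot signal to noise ratio.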 The settings on record: higher = more signal.
In assay [11] the test system is PRMT1 (protein arginine N-methyltransferase 1). Put plainly: small molecules binding arginine methyltransferase PRMT1 – biochemical, small-molecule microarray, 635 nm fluorescence, primary screen (AID 1088).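 Further: binding of Prmt1 protein to compounds spotted on small-molecule microarray slides.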 The note with it: higher = more signal.
A short description of assay [12]: growth effects on S. cerevisiae YJM789 – YJM789 clinical isolate, OD600, 24 h, basal, primary screen (AID 1089).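 Further: growth of clinical yeast isolate S. cerevisiae YJM 789 seeded 1000 cells per well; test concentration not given here.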 The note with it: higher = more signal, called active from +8 up or from −8 down.
Assay [13] can be described thus: S. pombe growth modifiers, basal conditions – strain 972, OD600, 24 h, no modulator, primary screen (AID 1090).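 Further: basal condition with compound alone and no growth modifier present; test concentration not given here.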 The settings on record: S. pombe 972 growth, higher = more signal, called active from +8 up or from −8 down.
Assay [14] is described as follows: budding yeast growth modifiers under rapamycin – strain BY4716, OD600, 96 h, primary screen (AID 1091). Further: test concentration not given here. The settings on record: S. cerevisiae BY4716 + rapamycin, higher = more signal, called active from +8 up or from −8 down.
Assay [15] addresses Torsin-1A-interacting protein 2 (Homo sapiens) (UniProt Q8NFQ8). Put plainly: small molecules binding lysate-expressed LULL1 – cell lysate, human LULL1 lysate, 635/667 nm fluorescence, primary screen (AID 1092).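 Further: probe is lysate of COS7 cells overexpressing human LULL1; score merges per-feature 667 nm fluorescence with signal-to-noise.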 The settings on record: small-molecule microarray, hLULL1 lysate binding, 635 nm fluorescence; higher = more signal.
Assay [16] can be described thus: optical density change of DRC41 E. coli – strain DRC41, OD650, 24 h, E. coli filamentation project, primary screen (AID 1093).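 Further: MC1000 strain lacking acrAB efflux and sulA so SOS filamentation is blocked; test concentration not given here.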 The settings on record: E. coli DRC41 growth, higher = more signal, called active from +8 up or from −8 down.
The nature of assay [17]: probe aLefty2 binding to arrayed compounds – biochemical, biotinylated probe, 635/667 nm fluorescence, primary screen (AID 1094).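 Further: score merges spot fluorescence near 667 nm with spot signal-to-noise ratio.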 The settings on record: small-molecule microarray, higher = more signal.
Assay [18] deals with Noggin (protein binding on small-molecule microarray). As to the kind of experiment: small molecules binding Noggin protein – biochemical, 635/667 nm fluorescence, primary screen (AID 1095).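 Further: score merges 667 nm feature fluorescence with signal to noise over triplicate slides.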 The settings on record: 635 nm fluorescence, higher = more signal.
Assay [19] has as its target Neurogenic locus notch homolog protein 3 (Homo sapiens) (UniProt Q9UM47). Put plainly: small molecules binding NOTCH3 protein – biochemical, 635/667 nm fluorescence, primary screen (AID 1096). The settings on record: small-molecule microarray, 635 nm fluorescence, higher = more signal.
The nature of assay [20]: probe aEGFR binding to arrayed compounds – biochemical, biotinylated probe, 635/667 nm fluorescence, primary screen (AID 1097).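 Further: probe is a biotinylated anti-EGFR antibody binding compounds printed on slides; score combines fluorescence near 667 nm and signal to noise of each spot.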 The note with it: small-molecule microarray, higher = more signal.

Calls of active or inactive are those of the source.

Sequence of Torsin-1A-interacting protein 2 (Homo sapiens) (Q8NFQ8 whole entry, looked up): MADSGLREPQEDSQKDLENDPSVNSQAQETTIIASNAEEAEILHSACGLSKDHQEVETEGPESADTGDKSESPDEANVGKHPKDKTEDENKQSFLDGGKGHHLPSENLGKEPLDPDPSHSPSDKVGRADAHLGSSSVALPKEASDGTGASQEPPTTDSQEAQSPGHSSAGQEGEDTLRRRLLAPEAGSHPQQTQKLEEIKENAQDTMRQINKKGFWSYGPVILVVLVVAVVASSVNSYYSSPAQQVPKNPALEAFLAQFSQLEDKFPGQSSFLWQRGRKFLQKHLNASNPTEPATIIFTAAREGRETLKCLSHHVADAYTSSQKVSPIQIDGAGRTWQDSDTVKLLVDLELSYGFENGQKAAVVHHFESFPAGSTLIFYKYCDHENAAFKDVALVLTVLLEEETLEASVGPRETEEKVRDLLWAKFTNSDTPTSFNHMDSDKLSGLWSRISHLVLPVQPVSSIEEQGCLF
Sequence of Neurogenic locus notch homolog protein 3 (Homo sapiens) (Q9UM47 whole entry, looked up): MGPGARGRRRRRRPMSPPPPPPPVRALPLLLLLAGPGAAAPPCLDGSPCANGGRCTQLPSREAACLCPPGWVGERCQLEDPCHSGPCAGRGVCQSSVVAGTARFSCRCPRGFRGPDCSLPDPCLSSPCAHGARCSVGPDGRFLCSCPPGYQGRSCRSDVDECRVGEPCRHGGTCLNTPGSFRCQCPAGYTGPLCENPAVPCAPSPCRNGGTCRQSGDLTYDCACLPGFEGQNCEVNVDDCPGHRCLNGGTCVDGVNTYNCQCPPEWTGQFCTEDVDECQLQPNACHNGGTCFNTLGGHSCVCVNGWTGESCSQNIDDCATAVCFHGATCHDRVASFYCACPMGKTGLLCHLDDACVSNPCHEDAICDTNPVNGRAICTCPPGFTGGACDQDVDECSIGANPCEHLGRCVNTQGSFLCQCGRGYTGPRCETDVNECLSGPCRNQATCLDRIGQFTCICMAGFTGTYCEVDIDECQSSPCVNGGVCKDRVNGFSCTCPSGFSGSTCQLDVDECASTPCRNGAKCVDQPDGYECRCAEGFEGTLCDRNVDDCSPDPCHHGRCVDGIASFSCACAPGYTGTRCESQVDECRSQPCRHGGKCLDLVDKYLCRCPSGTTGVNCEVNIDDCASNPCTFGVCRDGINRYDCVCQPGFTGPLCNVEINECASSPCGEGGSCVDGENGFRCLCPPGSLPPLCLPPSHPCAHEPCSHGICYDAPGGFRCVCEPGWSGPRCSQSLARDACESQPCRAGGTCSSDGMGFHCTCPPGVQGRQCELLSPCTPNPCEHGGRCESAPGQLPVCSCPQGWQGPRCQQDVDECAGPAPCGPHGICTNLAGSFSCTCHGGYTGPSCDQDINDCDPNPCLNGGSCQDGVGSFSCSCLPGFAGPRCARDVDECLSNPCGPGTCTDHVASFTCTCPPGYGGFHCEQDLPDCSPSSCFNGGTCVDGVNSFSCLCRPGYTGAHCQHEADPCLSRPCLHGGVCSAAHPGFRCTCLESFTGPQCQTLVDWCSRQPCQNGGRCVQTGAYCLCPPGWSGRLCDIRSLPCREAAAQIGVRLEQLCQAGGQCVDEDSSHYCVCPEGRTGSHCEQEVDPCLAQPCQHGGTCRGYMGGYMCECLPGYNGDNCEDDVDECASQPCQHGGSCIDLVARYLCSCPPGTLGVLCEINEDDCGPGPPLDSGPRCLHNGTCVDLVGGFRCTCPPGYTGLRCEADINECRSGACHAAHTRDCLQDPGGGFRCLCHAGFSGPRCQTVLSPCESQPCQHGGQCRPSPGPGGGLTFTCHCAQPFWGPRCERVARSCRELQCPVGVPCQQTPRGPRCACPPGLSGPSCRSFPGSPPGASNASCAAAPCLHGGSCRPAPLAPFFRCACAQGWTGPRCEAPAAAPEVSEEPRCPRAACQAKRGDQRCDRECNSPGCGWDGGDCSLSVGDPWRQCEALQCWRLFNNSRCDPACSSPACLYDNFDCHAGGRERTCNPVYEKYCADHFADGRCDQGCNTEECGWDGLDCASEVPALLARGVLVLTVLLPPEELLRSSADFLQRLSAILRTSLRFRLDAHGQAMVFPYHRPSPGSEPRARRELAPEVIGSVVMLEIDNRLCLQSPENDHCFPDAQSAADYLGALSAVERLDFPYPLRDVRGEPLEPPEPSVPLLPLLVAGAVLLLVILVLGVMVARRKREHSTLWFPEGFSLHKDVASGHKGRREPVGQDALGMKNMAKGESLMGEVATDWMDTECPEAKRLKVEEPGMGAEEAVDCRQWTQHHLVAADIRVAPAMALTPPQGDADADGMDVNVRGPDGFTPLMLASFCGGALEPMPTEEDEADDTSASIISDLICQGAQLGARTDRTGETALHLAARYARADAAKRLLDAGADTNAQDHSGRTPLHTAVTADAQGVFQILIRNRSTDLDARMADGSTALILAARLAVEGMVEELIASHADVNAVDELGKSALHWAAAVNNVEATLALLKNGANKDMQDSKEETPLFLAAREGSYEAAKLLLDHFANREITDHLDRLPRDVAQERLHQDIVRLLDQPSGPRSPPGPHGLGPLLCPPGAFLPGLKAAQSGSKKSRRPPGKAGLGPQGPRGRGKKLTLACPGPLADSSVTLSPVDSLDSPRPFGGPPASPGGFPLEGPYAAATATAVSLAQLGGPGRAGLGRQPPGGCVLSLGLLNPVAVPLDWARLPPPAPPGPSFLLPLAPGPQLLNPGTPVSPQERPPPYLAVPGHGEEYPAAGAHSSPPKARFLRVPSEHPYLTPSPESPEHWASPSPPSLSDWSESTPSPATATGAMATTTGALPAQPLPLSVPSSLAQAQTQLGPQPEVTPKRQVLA

In the case of `CON(C)C(=O)c1nnc2c(n1)[nH]c1ccccc12`, the composite z-score was -0.262 in assay [1]; 0.668 in assay [2]; -0.165 in assay [3]; 0.494 in assay [4]; 0.448 in [5]; 0.0309 in assay [6]. Further, the composite z-score in assay [7] was 0.823; in assay [9], -0.128; in assay [10], -0.323; in [11], 0.194; in assay [15] it was 0.3; in [17], -0.0931. In addition, the composite z-score in assay [18] is 0.586; in [19], 0.483; in assay [20] it was -0.121. In addition, the z-score in [8] was 168 (active); in assay [12], -0.545 (inactive); in assay [13] it was 0.577 (inactive); in assay [14], -0.298 (inactive); in [16], 0.816 (inactive).
On to `CCc1cc2c(nc1CC)CCN(CCC(C)=NO[C@@H]1O[C@H](COC(C)=O)[C@@H](OC(C)=O)[C@H](OC(C)=O)[C@H]1OC(C)=O)C2`, for which the composite z-score in assay [1] is -0.191; in [2], 0.905; in assay [3] it was 0.0333; in assay [4] it was 0.928; in assay [5] it was 0.839; in assay [6] it was 0.408. Besides, the composite z-score was 0.996 in assay [7]; 0.365 in assay [9]; -0.0994 in assay [10]; 1.55 in assay [11]; 0.809 in assay [15]; -0.0271 in assay [17]. Besides, the composite z-score stood at 1.06 in assay [18], 1.1 in assay [19] and 0.131 in assay [20]. The z-score in [8] is 1.05 (inactive); in [12], -0.149 (inactive); in assay [13], -0.35 (inactive); in [14], 0.143 (inactive); in assay [16], -0.551 (inactive).
Take `O=C1C2=CC[C@H]3C(=O)N(C[C@@H]4CCCO4)C(=O)[C@H]3[C@H]2[C@H](O)[C@@H]2O[C@H]12`: the composite z-score in assay [1] was -0.275; in assay [2], 0.191; in assay [3], -0.0878; in assay [4], 0.111; in [5] it was -0.0143; in [6], -0.209. The composite z-score in assay [7] was 0.75; in assay [9], -0.258; in [10] it was -0.145; in [11], 0.514; in assay [15], -0.553; in assay [17] it was -0.126. Further, the composite z-score is -0.0904 in assay [18], -0.264 in [19] and -0.0565 in [20]. The z-score is -1.42 (inactive) in assay [8]; 0.0382 (inactive) in [12]; -0.722 (inactive) in assay [13]; 0.109 (inactive) in assay [14]; -0.0137 (inactive) in assay [16].
Consider `CC(=O)OC[C@H]1O[C@H](CC=NOC(C)CN2CCCCc3nc(C)c(C)cc32)C=C[C@@H]1OC(C)=O` (stereo not given in full), for which the composite z-score was -0.349 in [1]; 2.35 in [2]; -0.071 in assay [3]; 0.325 in assay [4]; 0.965 in assay [5]; 0.0843 in assay [6]. Also, the composite z-score in assay [7] amounted to 0.978; in [9], 0.0013; in [10], 0.158; in assay [11], 1.54; in [15], 1.51; in assay [17], 0.176. Besides, the composite z-score in [18] worked out at 1.13; in assay [19], 1.01; in assay [20], 0.43. Moreover, the z-score in assay [8] is 0.851 (inactive); in assay [12], -0.814 (inactive); in assay [13], -0.0245 (inactive); in [14] it was -0.151 (inactive); in [16] it was 0.522 (inactive).
For the molecule `O=C1[C@H]2[C@H]3[C@H](O)[C@H](O)CC(=NO[C@@H]4O[C@H](CO)[C@@H](O)[C@H](O)[C@H]4O)[C@@H]3CC[C@H]2C(=O)N1c1cccc(Oc2ccccc2)c1`, the composite z-score in assay [1] is -0.309; in assay [2], 0.21; in [3] it was -0.125; in assay [4], 0.649; in assay [5], 0.628; in [6] it was 0.495. For the same molecule, the composite z-score in assay [7] was 1.02; in assay [9], 0.365; in assay [10], 0.0373; in assay [11], -0.175; in assay [15], 0.879; in assay [17], -0.028. Also, the composite z-score in [18] was found to be 0.672; in assay [19], 0.449; in assay [20] it was 0.0102. The z-score was 0.423 (inactive) in [8]; -0.603 (inactive) in assay [12]; 0.275 (inactive) in [13]; 0.0506 (inactive) in [14]; 0.364 (inactive) in assay [16].
